Compound activity (PubChem)
TRb SRC2 PPI: qHTS for Inhibitors of the Interaction of Thyroid Hormone Receptor and Steroid Receptor Coregulator 2 | AID 1469, 2008 | Potency, µM (series often up to 106 µM), without a hit: at the top dose activity change, negative = inhibition, usual class: inhibitors | Thyroid hormone receptor beta (Homo sapiens), P10828 | TRbeta-SRC2 peptide binding, fluorescence polarization; receptor liganded with 1 µM T3 | 280,000 compounds, 0.065% hits;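 further: plate controls were bound peptide for no effect and peptide without receptor for full effect; nearly all actives have a fitted effect of over 50% in size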
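Human TRb LBD (0.6 uM) plus Texas Red-labeled SRC2 peptide (20 nM), 1uM T3, 5% DMSO, 5 hr at ambient temperature. Decreased polarization (555/632 nm) flags inhibition; data normalized to free and bound peptide controls.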
RECQ1 inh-1: qHTS Assay for Inhibitors of RecQ-Like Dna Helicase 1 (RECQ1) | Potency, µM (top dose mostly 57.3 µM), inactives show top-dose activity, negative = inhibition, usual class: inhibitors | RECQ1 DNA unwinding, red fluorescence kinetic read | ATP-dependent DNA helicase Q1 (Homo sapiens), P46063 | 240,000 compounds, 0.54% hits;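 further: plate controls were vehicle for no effect and no enzyme for full effect; nearly all actives have a fitted effect of over 30% in size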
Target sequence (P46063 whole entry, looked up): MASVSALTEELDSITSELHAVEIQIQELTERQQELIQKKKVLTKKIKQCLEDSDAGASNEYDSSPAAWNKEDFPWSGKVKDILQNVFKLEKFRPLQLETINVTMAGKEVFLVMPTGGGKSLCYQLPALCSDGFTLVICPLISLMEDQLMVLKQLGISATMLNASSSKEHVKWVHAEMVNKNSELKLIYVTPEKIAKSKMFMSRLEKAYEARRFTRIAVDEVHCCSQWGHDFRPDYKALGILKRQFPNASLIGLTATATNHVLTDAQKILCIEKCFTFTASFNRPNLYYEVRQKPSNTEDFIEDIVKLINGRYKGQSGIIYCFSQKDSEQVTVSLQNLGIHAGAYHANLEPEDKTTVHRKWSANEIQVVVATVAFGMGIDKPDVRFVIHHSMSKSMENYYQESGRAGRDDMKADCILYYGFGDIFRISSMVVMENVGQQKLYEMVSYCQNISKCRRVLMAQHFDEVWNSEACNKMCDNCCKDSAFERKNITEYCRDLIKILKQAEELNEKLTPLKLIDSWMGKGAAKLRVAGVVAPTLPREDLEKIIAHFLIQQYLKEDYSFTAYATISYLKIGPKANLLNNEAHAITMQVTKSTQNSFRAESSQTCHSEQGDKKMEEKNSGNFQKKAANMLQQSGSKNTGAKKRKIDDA
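50 nM RECQ1T1 preincubated 15 min with compound in Tris pH 8.0 buffer with MgCl2, DTT, Tween-20 and 2.5 ug/ml poly(dI-dC); started with 200 nM TAMRA/BHQ-2 forked duplex and 2 mM ATP. Unwinding read as fluorescence (525/598 nm), two reads 2 h apart.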
ERG-DNA inh: qHTS for Small Molecule Inhibitors of the ERG Ets/DNA interaction | Transcriptional regulator ERG (Homo sapiens), P11308 | fluorescence polarization, His-ERG Ets domain / labelled DNA | Potency, µM (highest dose often 76.9 µM), inactives show top-dose FP activity, negative = inhibition, actives largely listed as inhibitors | 370,000 compounds, 0.028% hits; active means well fitted inhibition curve with a large enough effect in the polarisation, with a control signal flat; inconclusive means small, poorly fitted or top-dose-only effect, or effect the other way, or a change in a side signal; inactive means no such curve, though single readings can be large or run the other way; the % refers to the polarisation;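 further: polarization taken with two DNA probes labelled with fluorescein and Texas red; % of control where 0% means no effect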
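His-tagged ERG Ets domain (1 uM in the protein solution; 300mM KCl, 50mM Tris-HCl, 1mM EDTA, 1mM DTT, pH 7.5) received compound, then a probe mix of 5 nM fluorescein-DNA and 100nM Texas-615-DNA. Fluorescence polarization was read for both dyes.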
BLM helicase inh: qHTS Assay for Inhibitors of Bloom's syndrome helicase (BLM); 350,000 compounds, 0.2% hits; recombinant BLM DNA unwinding, fluorescence dequenching; RecQ-like DNA helicase BLM (Homo sapiens), P54132; Potency, µM (top dose mostly 56.1 µM), inactives show top-dose activity change, negative = inhibition, most hits filed as inhibitors;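 further: plate controls were vehicle for no effect and no enzyme for full effect; nearly all actives have a fitted effect of over 35% in size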
GoLoco inh red: qHTS Assay for Inhibitors of RGS12 GoLoco Motif Activity (Red Fluorophore). Gai1:RGS12 GoLoco peptide FP, rhodamine, 10 min. AID 880, 2007. Potency, µM (top dose mostly 61.6 µM), inactives show at the highest dose activity, negative = inhibition, usual class: inhibitors. Guanine nucleotide-binding protein G(i) subunit alpha-1 (Homo sapiens), P63096. 230,000 compounds, 0.44% hits; active means well fitted inhibition curve with a large enough effect, not every such curve was filed as active; inactive means no such curve, though single readings can be large or run the other way; further: on the % scale 0 is the no-effect control and ±100 the full control effect; nearly all actives have a fitted effect of over 30% in size
TexasRed fluor: Total Fluorescence Counterscreen for Inhibitors of the Interaction of Thyroid Hormone Receptor and Steroid Receptor Coregulator 2. AID 1479, 2009. TRb/SRC2 Texas Red total fluorescence interference. Potency, µM (doses to about 106 µM), for inactives: at the top dose fluorescence change, negative = quenching. 280,000 compounds, 0.29% hits; active means well fitted curve in either direction with a large enough effect; inconclusive means small, poorly fitted or top-dose-only effect; further: on the % scale 0 is the no-effect control and ±100 the full control effect
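Human TRβ ligand-binding domain (0.6 uM) and Texas Red SRC2 peptide (20 nM) in Tris buffer with 1 uM T3 and 5% DMSO were incubated with pinned compound for 5 hr at ambient temperature. Total fluorescence was computed as S + 2P (555/632 nm).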
RECQ1 conf: Confirmation qHTS Assay for Inhibitors of RecQ-Like Dna Helicase 1 (RECQ1); shares compounds with RECQ1 inh-1; RECQ1 helicase DNA unwinding, fluorescence; Potency, µM (top dose mostly 229 µM), for the others: top-dose activity change, negative = inhibition, most hits filed as inhibitors; 610 compounds, 28% hits; further: on the % scale 0 is the no-effect control and ±100 the full control effect; nearly all actives have a fitted effect of over 45% in size
ADP FP counter: Counterscreen for RECQ1 Inhibitors: ADP Fluorescence Polarization Displacement Assay; shares compounds with RECQ1 inh-1; ADP fluorescence polarization displacement counterscreen; 530 compounds, 27% hits; Potency, µM (series often up to 228 µM), without a hit: at the top dose activity change, negative = inhibition, actives largely listed as inhibitors; further: on the % scale 0 is the no-effect control and ±100 the full control effect; nearly all actives have a fitted effect of over 45% in size
RECQ1 inh-2: Confirmation qHTS Assay for Inhibitors of RecQ-Like Dna Helicase 1 (RECQ1) - Round 2 Cherry Picks; shares compounds with RECQ1 inh-1; recombinant RECQ1 DNA unwinding, red fluorescence; Potency, µM (top dose mostly 119 µM), for inactives: at the highest dose activity, negative = inhibition, hits mostly inhibitors; 1,100 compounds, 15% hits; further: on the % scale 0 is the no-effect control and ±100 the full control effect; nearly all actives have a fitted effect of over 50% in size
Active calls of the source: *; i = inactive; ? = inconclusive; · = no result shown; + = active, no number; [ ] = dose if it differs, or a comment. The list is not random: actives were taken first. Their share in the collection is about 0.71%. Unless noted, the call rests on the fitted dose curve; in most records, active means well fitted curve in the direction sought with a large enough effect; inconclusive means small, poorly fitted or top-dose-only effect, or another doubt; inactive means no such curve, though single readings can be large; an effect the other way counts as inactive or inconclusive. Potency means the concentration at half of the fitted maximal effect.

SMILES	TRb SRC2 PPI	RECQ1 inh-1	ERG-DNA inh	BLM helicase inh	GoLoco inh red	TexasRed fluor	RECQ1 inh-2	others
Cc1ccc(N2CC(C(=O)NCCC(C)C)CC2=O)cc1 (configuration not stated)	2.5%	-3.3%	2.4%	-0.6%	10.7%	-2.9%	·
Cc1ccc2c(c1)N(CC(=O)NCc1ccccc1Br)C(=O)c1cccnc1O2	2.6%	·	2.0%	-2.2%	·	-0.4%	·
COC(=O)c1ccc(CC(=O)c2c(C)cc(O)cc2O)o1	-6.9%	?	0.9%	-7.8%	·	-6.0%	?
COc1ccc(CCNC(=O)c2csc3c2CCCC3)cc1	4.7%	-3.4%	-3.0%	-7.5%	-20.4%	-2.4%	·
Cc1ccc(-n2nc(C)c3c2OC(N)=C(C#N)C3c2ccco2)cc1 (configuration not stated)	-11.5%	-5.3%	10.0%	-2.3%	-2.3%	-3.1%	·
COc1cccc2c1C(=O)c1c(O)c3c(c(O)c1C2=O)C[C@@](O)(C(=O)CO)C[C@@H]3OC1C[C@@H](N)[C@H](O)[C@H](C)O1 (some centres not stated)	14.1µM*	15.8µM*	·	28.2µM*	3.55µM*	39.8µM*[fluorescent]	·	ADP FP counter=0.398µM*
CCC(=O)Nc1c(C#N)c2nc3ccccc3nc2n1-c1ccc(C)cc1	·	·	-1.7%	·	·	·	·
Cc1cccc(/C=C/C(=O)c2cc(Br)ccc(=O)c2O)c1	-18.6%	?	5.7%	-17.4%	21.1%	-7.5%	?
COc1ccc(-n2nnnc2SCC(=O)c2ccc(O)c(O)c2)cc1	5.5%	12.6µM*	-3.3%	0.9%	1.1%	-2.4%	7.08µM*
O=C(NCC1CCCO1)C(c1cccs1)N(Cc1ccccc1)C(=O)c1ccc(-c2ccccc2)[nH]1 (configuration not stated)	-1.6%	-1.2%	0.1%	-5.9%	21.5%	-3.6%	·
CCOc1ccc(OCC)c(NC(=O)c2csc3c2CCCC3)c1	-13.2%	·	0.7%	-6.2%	·	0.8%	·
CNc1ccccc(C(=O)/C=C/c2ccccc2OC)c1=O	-2.0%	25.1µM*	·	-15.4%	15.4%	-1.3%	?
CCC(C)NC(=O)c1ccccc1NC(=O)c1ccc(CSc2ccc(C)cc2)cc1 (configuration not stated)	-8.3%	5.01µM*	-20.4%	-3.6%	2.1%	3.2%	-16.3%	RECQ1 conf=-7.9%[114 µM];ADP FP counter=5.1%[91.9 µM]
CCCCc1c(C)nc2c(OC)cccc2c1SCCC(=O)O	-4.0%	i	0.5%	0.7%	-5.8%	-7.4%	·
COc1cc2cc3c4c(cc(OC)c(OC)c4c2cc1OC)CCN3C	?	11.2µM*	·	3.98µM*	-17.5%	-5.6%	·	RECQ1 conf=?;ADP FP counter=69.4%
COc1ccccc1C(=O)Nc1c(C(=O)NC(C)(C)C)oc2ccccc12	4.5%	·	-8.1%	-2.7%	·	2.1%	·
CN1CCN(S(=O)(=O)c2ccc(NC(=S)NC(=O)C3CCCCC3)cc2)CC1	0.3%	?	-8.2%	-1.7%	2.2%	-1.2%	-17.3%
Cc1ccc(NC(=O)Cc2cc(C(=O)O)c3ccccc3n2)c(C)c1	2.8%	i	-26.1%	-0.1%	8.6%	-3.0%	·	RECQ1 conf=10.8%;ADP FP counter=-0.6%
Cc1c(C(=O)NCc2ccccc2Cl)sc2nc3n(c(=O)c12)CCCC3	0.7%	·	-1.8%	-1.1%	·	1.3%	·
COc1ccc(CN(C(=O)c2ccc(-c3ccccc3)[nH]2)C(C(=O)NCC2CCCO2)c2ccc(C)o2)cc1 (configuration not stated)	-10.1%	25.1µM*	2.8%	-11.9%	10.6%	1.0%	-11.7%
N#Cc1nc(Nc2ccccc2)nc(NC2CCCCC2)n1	·	-9.3%	·	-14.8%	·	·	·
O=c1oc(=O)c2cc3c(=O)oc(=O)c3cc12	9.6%[201 µM]	·	·	·	·	0.0%[201 µM]	·
O=C1CSC(=S)N1c1ccc(F)cc1	·	·	·	-6.3%	·	·	·
O=C(/C=C/c1ccco1)Nc1cccc2cccnc12	0.0%	?	12.4%	-25.6%	27.4%	-4.4%	-21.5%
CSc1ccccc1NC(=O)c1noc2c1CCC2	9.7%	?	4.0%	-3.8%	1.0%	-9.6%	?
COC(=O)c1ccccc1NC(=O)c1noc2c1CCC2	-11.2%	?	-4.0%	?	-2.0%	-5.3%	?
COc1ccc(C(=O)COC(=O)/C=C/c2ccc(S(=O)(=O)Nc3cccc(S(N)(=O)=O)c3)cc2)cc1	1.4%	-15.5%	27.0%	-8.1%	23.8%	0.9%	·
COc1cc(/C=N/Nc2nc(N3CCCCC3)nc(N3CCCCC3)n2)ccc1OC(=O)c1ccco1	1.2%	-6.5%	·	-1.1%	7.9%	-1.2%	·
COc1ccc(Nc2ccc(Nc3ccc(OC)cc3)nn2)cc1	1.7%	-9.0%	8.4%	1.4%	·	-3.9%	·
CC1(C)CN(c2ccc(Br)cc2Br)C1=O	1.5%	i	-1.0%	1.1%	-5.7%	-2.2%	·
